# Rows were chosen to be rich in hits. Some 1.2% of all compounds tested hit in one or more screens of this group.
# GC-A act – GC-A stimulated cGMP production enhancers – HEK293 GC-A cells, cGMP TR-FRET, EC30 ANP, primary screen; 0% at EC30 ANP, 100% saturating ANP; activation, % at 10 µM; hit rate 0.14% among 370,000; in the data active = activation above about 40%
# TLR9-MyD88 block – inhibitors of TLR9-MyD88 association in cells, primary screen, cell-based, CHO, BLA complementation, fluorescence. inhibition, % at 4.98 µM. Toll-like receptor 9 (Homo sapiens) + Myeloid differentiation primary response protein …. hit rate 0.21% among 340,000. CCF4 FRET ratio;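 active = inhibition above the mean over all tested compounds plus 3 SD, cut at about 21% in these data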;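 also: 0% = DMSO only wells and 100% = clavulanate BLA inhibitor control wells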
# Neddyl block – inhibitors of cullin neddylation, primary screen, biochemical, TR-FRET, uHTS, NAE and Ubc12; NEDD8-conjugating enzyme Ubc12 (Homo sapiens) + NEDD8-activating enzyme E1 regulatory …; inhibition, % at 25 µM; hit rate 0.58% among 360,000; AID 651699, 2012; in the data active = inhibition above about 36%
# TLR4-MyD88 BLA – inhibitors of TLR4-MyD88 association in cells, primary screen, cell-based, HeLa CL3-4, BLA complementation, FRET ratio | Toll-like receptor 4 (Homo sapiens) + Myeloid differentiation primary response protein … | HeLa CL3-4 TLR4/MyD88 BLA complementation | inhibition, % at 8.4 µM | hit rate 0.18% among 200,000 | AID 861, 2007; in the data active = inhibition above about 25%;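 also: 0% = vehicle and 100% = reference inhibitor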
# NOD2 RIPK2 PPI – NOD2-RIPK2 binding disruptors in cells, primary screen, fluorescence, CHO cells, BLA complementation | hit rate 0.38% among 360,000 | Receptor-interacting serine/threonine-protein kinase 2 (Homo sapiens), O43353 | inhibition, % at 4.98 µM | CCF4 ratio; in the data active = inhibition above about 21%;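 also: 0% = vehicle only and 100% = reference blocker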
# GC-B act – human GC-B receptor activators, primary screen, HEK293 GC-B cells, cGMP TR-FRET, EC30 CNP | Atrial natriuretic peptide receptor 2 (Homo sapiens), P20594 | 0% at EC30 CNP, 100% saturating CNP | activation, % at 10 µM | hit rate 0.11% among 370,000 | AID 1920062, 2024;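 active = activation at 10 µM reaching about 35% in either raw or pattern-adjusted values, limit read from the data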
# Target sequence (P20594 whole entry, looked up): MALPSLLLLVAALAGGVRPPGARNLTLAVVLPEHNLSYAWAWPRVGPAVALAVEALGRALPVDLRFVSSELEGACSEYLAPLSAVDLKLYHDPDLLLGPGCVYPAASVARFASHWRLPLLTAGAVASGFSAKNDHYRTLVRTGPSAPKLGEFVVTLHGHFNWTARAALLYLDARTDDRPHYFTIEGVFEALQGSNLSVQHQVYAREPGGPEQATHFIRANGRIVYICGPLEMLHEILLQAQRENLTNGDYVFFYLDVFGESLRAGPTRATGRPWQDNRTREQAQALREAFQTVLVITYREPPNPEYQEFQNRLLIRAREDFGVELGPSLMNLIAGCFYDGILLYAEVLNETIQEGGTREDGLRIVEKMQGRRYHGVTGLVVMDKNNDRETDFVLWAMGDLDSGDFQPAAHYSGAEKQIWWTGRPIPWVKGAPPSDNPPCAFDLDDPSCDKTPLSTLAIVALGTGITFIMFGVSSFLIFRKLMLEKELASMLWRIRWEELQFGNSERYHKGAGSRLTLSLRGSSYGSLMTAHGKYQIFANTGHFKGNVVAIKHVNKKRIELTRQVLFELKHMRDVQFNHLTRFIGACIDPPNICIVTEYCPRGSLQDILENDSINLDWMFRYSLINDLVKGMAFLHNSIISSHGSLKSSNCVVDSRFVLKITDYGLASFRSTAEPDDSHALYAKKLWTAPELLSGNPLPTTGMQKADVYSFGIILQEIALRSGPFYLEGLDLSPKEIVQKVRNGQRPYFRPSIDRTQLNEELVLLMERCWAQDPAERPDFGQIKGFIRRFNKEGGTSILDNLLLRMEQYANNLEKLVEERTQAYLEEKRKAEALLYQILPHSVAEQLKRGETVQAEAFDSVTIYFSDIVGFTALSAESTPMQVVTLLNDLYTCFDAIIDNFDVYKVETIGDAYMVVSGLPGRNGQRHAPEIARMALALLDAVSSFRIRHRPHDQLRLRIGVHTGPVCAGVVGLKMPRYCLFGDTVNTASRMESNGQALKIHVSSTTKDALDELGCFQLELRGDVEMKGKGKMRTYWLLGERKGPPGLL
# NOD2 RIPK2 conf – NOD2-RIPK2 binding disruptors, retest, confirmation, fluorescence, CHO cells, BLA complementation, triplicate | inhibition, % at 4.98 µM | CCF4 FRET | hit rate 70% among 1,200 | shares compounds with NOD2 RIPK2 PPI;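 active = mean inhibition across replicates above a set limit taken from the earlier primary screen, cut at about 21% in these data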;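 also: 0% = DMSO-only wells and the high end = clavulanate BLA-blocked wells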
# NOD2 BLA counter – NOD2-RIPK2 counterscreen BLA reporter activity; shares compounds with NOD2 RIPK2 PPI; CHO BLA reporter, CCF4 FRET ratio; inhibition, % at 4.98 µM; hit rate 57% among 1,200; AID 624371;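 active = mean inhibition above the low-control mean inhibition plus three low-control SD, cut at about 11% in these data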;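 also: 0% = DMSO only wells and 100% = clavulanate high control wells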
# Starred values were filed as active, the others as inactive; i = inactive; nt = no result shown.
SMILES,GC-A act,TLR9-MyD88 block,Neddyl block,TLR4-MyD88 BLA,NOD2 RIPK2 PPI,GC-B act,NOD2 RIPK2 conf,NOD2 BLA counter
NC(=O)COc1c(-c2ccc(Br)o2)oc2ccccc2c1=O,nt,7,nt,nt,-42,nt,nt,nt
COC(=O)Cc1c(C)nc2nc(-c3ccc(OC)cc3)[nH]n2c1=O,4,5,nt,10,0,3,nt,nt
Cc1nn(-c2ccccc2)c(C)c1/C=N/NC(=O)c1ccccc1O,-4,-5,34,nt,-11,-3,nt,nt
COc1cc(C=C2C(=O)C=CC2=O)ccc1O,28,nt,6,nt,66*,21,93*,30*
COc1ccccc1N1CCN(C(=O)COc2cc(C)ccc2C)CC1,-5,5,5,8,-15,-5,nt,nt
COc1cc(C=Nn2c(-c3cc(C)[nH]n3)n[nH]c2=S)cc(Br)c1O,2,nt,nt,nt,nt,-8,nt,nt
CC(=O)Nc1ccc2sn(-c3ccccc3)c(=O)c2c1,15,5,-8,nt,30*,7,22*,-4
COc1cc(NC(=O)Cn2c(C)cc3ccccc3c2=O)cc(OC)c1OC,3,-2,-123,1,32*,4,6,-2
CCC(CC)COC(=O)C(C#N)c1nc2ccccc2nc1N1CCN(CC)CC1 (configuration not stated),1,-7,15,3,22*,-1,21*,15*
O=C1/C(=C/c2ccc(O)c(O)c2)Oc2cc(O)ccc21,1,13,-8,nt,13,-14,nt,nt
CC(=O)Nc1ccc2c(O)cc(S(=O)(=O)O)cc2c1,-1,-2,-6,nt,5,-3,nt,nt
COc1c(O)c(=O)n2c3ccccc3c3ccnc1c32,1,18,-16,nt,26*,-3,21,18*
O=[N+]([O-])c1cnc2ccccc2c1Sc1ccccc1,8,nt,nt,nt,nt,18,nt,nt
CCCN1C(=O)S/C(=C\c2ccc(N3CCOCC3)o2)C1=O,7,19,i,19,25*,10,13,7
Clc1ccc(-c2nc3c4ccccc4ccn3c2Cc2ccsc2)cc1,6,nt,12,nt,-7,1,nt,nt
CCOc1cc(NC(=O)C2CC2)c(OCC)cc1NC(=O)c1cc(OC)c(OC)c(OC)c1,5,-2,nt,nt,-10,3,nt,nt
CCCCCOc1ccc(Br)cc1/C(C)=N/NC1=NCCN1,-34,9,4,5,23*,-20,22*,-2
COC(=O)c1ccc2c(c1)C(C)(C)C(/C=C/c1ccc(OC)c(OC)c1OC)=[N+]2C,-3,2,nt,15,26*,-1,88*,6
COc1ccc(CNS(=O)(=O)c2ccccc2Br)c(OC)c1,-2,nt,nt,nt,nt,3,nt,nt
S=c1[nH]nc(COc2ccccc2)n1/N=C/c1ccc(Cl)cc1,-2,-8,6,nt,-2,-9,nt,nt
O=C(NC1CCCCC1)C(c1ccccc1F)n1c(=O)c(-c2cc3ccccc3[nH]2)nc2ccccc21 (configuration not stated),2,nt,nt,nt,45*,-4,42*,66*
COc1c2c(cc3oc(C)cc(=O)c13)OC(C(C)(C)OC1OC(CO)C(O)C(O)C1O)C2 (configuration not stated),0,3,37,3,-10,1,nt,nt
CCc1sc(N2C(=O)C3C4CCC(C4=C(C)C)C3C2=O)nc1-c1ccccc1 (configuration not stated),-1,0,-9,-7,71*,2,-1,0
CCCCn1c(=O)[nH]c2nc3cc(N)ccc3nc2c1=O,-1,19,-88,11,26*,-7,31*,37*
N=c1c(C(=O)NCc2ccccc2)cc2c(=O)n3ccccc3nc2n1Cc1ccco1,14,-10,nt,11,8,8,nt,nt
SMILES,GC-A act,TLR9-MyD88 block,Neddyl block,TLR4-MyD88 BLA,NOD2 RIPK2 PPI,GC-B act,NOD2 RIPK2 conf,NOD2 BLA counter
CC1(C)CC(=O)C(C(C2=C(O)CC(C)(C)CC2=O)c2cccc(O)c2)C(=O)C1 (configuration not stated),1,0,-2,-3,4,2,nt,nt
O=C(c1ccccc1Cl)N(Cc1ccc(Br)cc1)N1C(=O)CCC1=O,3,-2,-2,-10,23*,3,0,-2
O=C1Nc2ccccc2/C1=C\C(=O)c1ccccc1,16,1,4,nt,30*,0,29*,-2
COc1ccc(/C=N/NC(=O)c2ccc(NC(C)=O)cc2)cc1COc1ccc(F)cc1F,-2,30*,nt,nt,25*,-3,6,8
O=C1c2cccc3cc([N+](=O)[O-])cc(c23)C(=O)N1CC1CCCO1 (configuration not stated),4,9,-42,nt,24*,-1,21,10
NC(=O)c1sc2nc(-c3ccccc3)ccc2c1N,18,5,15,nt,-4,-2,nt,nt
CCC(=O)Nc1ccc2c(c1)C(=O)N(C)[C@@H]1CC[C@@H](CC(=O)NCCN3CCCCC3)O[C@H]1CO2,2,nt,nt,nt,nt,9,nt,nt
O=C(CN1CCN(S(=O)(=O)c2ccc(Br)cc2)CC1)N/N=C/c1ccc(Cl)c([N+](=O)[O-])c1,-13,16,-19,-4,33*,-8,32*,4
N#Cc1ccccc1Cn1cc(/C=C/[N+](=O)[O-])c2ccccc21,-24,7,-4,-5,42*,-6,70*,9
COc1ccc(NC(=O)C(c2ccccc2F)n2c(=O)c(-c3cc4ccccc4[nH]3)nc3ccccc32)cc1 (configuration not stated),-1,nt,nt,nt,50*,1,47*,69*
CN(CC1COCCO1)c1nc2nonc2nc1N1CCSCC1 (configuration not stated),2,-16,-3,-23,34*,4,-2,2
CC(=O)Oc1ccccc1C(=O)C=Cc1cccc([N+](=O)[O-])c1,-6,7,-1,nt,60*,-1,71*,-5
CCCCCNC(=O)C(c1ccccc1F)n1c(=O)c(-c2ccco2)nc2ccccc21 (configuration not stated),-4,nt,20,nt,2,-17,nt,nt
O=C(COC(=O)c1cc([N+](=O)[O-])ccc1Cl)NC1CCCC1,5,-14,-31,nt,3,-4,nt,nt

# Screening results from PubChem.
